The source made the active and inactive calls.
Assays:
[1] = E. coli DRC41 culture turbidity changes, primary screen, E. coli filamentation inducer project, strain DRC41, OD650, 48 h (AID 1152);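 note: E. coli MC1000 strain DRC41 lacking acrAB efflux pump and sulA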; settings: E. coli DRC41 (acrAB sulA), higher = more signal, called active from +8 up or from −8 down
[2] = small-molecule binders of probe aLefty1, primary screen, biochemical, small-molecule microarray, 635/667 nm fluorescence (AID 1153); settings: higher = more signal;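 note: score merges spot fluorescence with signal-to-noise ratio from the scanned slide images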
[3] = PSAC antagonists in infected red cells, primary screen, cell-based, P. falciparum Indochina, OD700, 1 h (AID 1154); settings: P. falciparum Indochina infected RBC osmotic lysis, higher = more signal, called active from +8 up or from −8 down
[4] = PSAC antagonists in infected red cells, primary screen, cell-based, P. falciparum Indochina, OD700, 2 h (AID 1155);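 note: lysis reports solute entry through the parasite surface anion channel PSAC; channel blockers reduce lysis of infected cells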; settings: P. falciparum Indochina infected erythrocytes, osmotic lysis OD700; higher = more signal, called active from +8 up or from −8 down
[5] = osmotic lysis modulators in infected erythrocytes, primary screen, PSAC antagonist project, cell-based, P. falciparum Indochina, OD700, 3 h (AID 1156); settings: higher = more signal, called active from +8 up or from −8 down
[6] = PSAC antagonists in infected red cells, primary screen, cell-based, P. falciparum Indochina, OD700, 18 h (AID 1157); settings: P. falciparum Indochina infected erythrocytes, osmotic lysis OD700, 18 h; higher = more signal, called active from +8 up or from −8 down
[7] = modulators of S6 phosphorylation in cells, primary screen, cell-based, A549, cytoblot, luminescence, serum-stimulated (AID 1158); settings: A549 phospho-S6 cytoblot, 5 h, higher = more signal;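 note: serum-stimulated A549 lung adenocarcinoma cells; signal is phosphorylated S6 detected by cytoblot immunostaining with HRP secondary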
[8] = molecular target: NADPH oxidase 2 (Homo sapiens) (UniProt P04839); assay: NOX2-dependent H2O2 signal modulators, primary screen, NOX inhibitor project, cell-based, HEK293-NOX2, PMA-stimulated, Amplex Red fluorescence (AID 1159); settings: 45 min, higher = more signal, called active from +8 up or from −8 down; note: test concentration not given here
NADPH oxidase 2 (Homo sapiens), sequence (P04839 whole entry, looked up): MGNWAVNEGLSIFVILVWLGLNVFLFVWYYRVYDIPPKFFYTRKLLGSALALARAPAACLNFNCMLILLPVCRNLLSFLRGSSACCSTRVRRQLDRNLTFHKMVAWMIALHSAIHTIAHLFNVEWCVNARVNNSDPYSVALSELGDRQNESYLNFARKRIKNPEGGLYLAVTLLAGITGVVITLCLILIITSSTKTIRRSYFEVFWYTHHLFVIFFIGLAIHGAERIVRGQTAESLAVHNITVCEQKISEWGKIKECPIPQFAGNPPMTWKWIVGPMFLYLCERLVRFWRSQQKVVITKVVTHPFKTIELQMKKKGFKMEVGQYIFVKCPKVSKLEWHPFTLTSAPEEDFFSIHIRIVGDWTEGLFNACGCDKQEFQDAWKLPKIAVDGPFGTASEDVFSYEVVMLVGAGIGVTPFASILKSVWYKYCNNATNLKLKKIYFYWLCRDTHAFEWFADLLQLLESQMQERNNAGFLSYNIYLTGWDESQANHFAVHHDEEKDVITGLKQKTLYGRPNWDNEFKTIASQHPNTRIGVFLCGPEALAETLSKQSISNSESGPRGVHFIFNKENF

[9] = molecular target: NADPH oxidase 4 (Homo sapiens) (UniProt Q9NPH5); assay: NOX4-dependent H2O2 signal modulators, primary screen, NOX inhibitor project, cell-based, HEK293-NOX4, tetracycline-induced, Amplex Red fluorescence (AID 1160); settings: 45 min, higher = more signal, called active from +8 up or from −8 down
NADPH oxidase 4 (Homo sapiens), sequence (Q9NPH5 whole entry, looked up): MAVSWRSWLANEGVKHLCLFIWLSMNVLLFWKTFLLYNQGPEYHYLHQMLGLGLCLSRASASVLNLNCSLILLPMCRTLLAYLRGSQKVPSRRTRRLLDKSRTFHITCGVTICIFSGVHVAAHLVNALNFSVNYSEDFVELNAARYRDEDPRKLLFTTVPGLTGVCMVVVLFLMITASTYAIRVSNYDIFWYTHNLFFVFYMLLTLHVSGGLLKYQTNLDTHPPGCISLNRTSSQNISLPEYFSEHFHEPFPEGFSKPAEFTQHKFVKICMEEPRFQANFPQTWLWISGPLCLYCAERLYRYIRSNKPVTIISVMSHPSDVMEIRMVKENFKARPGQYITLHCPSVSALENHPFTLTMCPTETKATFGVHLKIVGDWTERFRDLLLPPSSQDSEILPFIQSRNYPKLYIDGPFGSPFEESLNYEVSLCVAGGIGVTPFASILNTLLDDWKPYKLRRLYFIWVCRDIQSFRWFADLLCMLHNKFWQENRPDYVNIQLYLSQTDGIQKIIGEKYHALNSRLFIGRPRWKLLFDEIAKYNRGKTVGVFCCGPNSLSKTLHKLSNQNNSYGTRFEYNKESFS

[10] = molecular target: NADPH oxidase 5 (Homo sapiens) (UniProt Q96PH1); assay: NOX5-dependent H2O2 signal modulators, primary screen, NOX inhibitor project, cell-based, HEK293-NOX5, Amplex Red fluorescence (AID 1161); settings: HEK293-NOX5, ionomycin, 45 min, higher = more signal
NADPH oxidase 5 (Homo sapiens), sequence (Q96PH1 whole entry, looked up): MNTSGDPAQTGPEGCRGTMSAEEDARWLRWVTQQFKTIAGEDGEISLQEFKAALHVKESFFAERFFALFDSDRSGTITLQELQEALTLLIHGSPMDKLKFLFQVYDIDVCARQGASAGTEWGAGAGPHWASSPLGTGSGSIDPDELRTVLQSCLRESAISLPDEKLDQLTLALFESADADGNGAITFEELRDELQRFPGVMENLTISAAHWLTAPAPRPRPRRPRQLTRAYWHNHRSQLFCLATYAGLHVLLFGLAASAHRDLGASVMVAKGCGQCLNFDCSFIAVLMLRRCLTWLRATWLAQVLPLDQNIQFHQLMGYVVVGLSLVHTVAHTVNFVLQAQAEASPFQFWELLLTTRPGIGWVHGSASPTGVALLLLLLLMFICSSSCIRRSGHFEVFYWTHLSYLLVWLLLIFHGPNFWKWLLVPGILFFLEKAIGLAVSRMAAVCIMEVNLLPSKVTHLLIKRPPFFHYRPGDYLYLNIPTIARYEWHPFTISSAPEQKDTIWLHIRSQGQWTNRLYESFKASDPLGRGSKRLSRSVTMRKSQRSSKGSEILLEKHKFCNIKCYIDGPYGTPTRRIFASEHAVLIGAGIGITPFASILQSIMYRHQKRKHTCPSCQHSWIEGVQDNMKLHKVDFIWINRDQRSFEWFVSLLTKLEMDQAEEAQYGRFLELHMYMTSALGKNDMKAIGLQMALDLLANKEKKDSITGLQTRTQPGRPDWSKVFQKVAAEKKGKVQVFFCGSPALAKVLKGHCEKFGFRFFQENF

[11] = A549 cell viability effects, profiling panel, calcein-AM fluorescence, 48 h, basal (AID 1162); settings: higher = more signal; note: test concentration not given here
[12] = adipocyte viability effects, profiling panel, cell-based, 3T3-L1 adipocytes, calcein-AM fluorescence, 48 h, basal (AID 1163); settings: 3T3-L1 adipocytes viability, higher = more signal; note: test concentration not given here
[13] = HepG2 cell viability effects, profiling panel, calcein-AM fluorescence, 48 h, basal (AID 1164); settings: higher = more signal; note: test concentration not given here
[14] = MM1S cell viability effects, profiling panel, calcein-AM fluorescence, 48 h, basal (AID 1165); settings: higher = more signal;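 note: viability of MM1S multiple myeloma cells under basal unstimulated conditions; test concentration not given here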
[15] = basal RPMI8226 viability, no added stimulus, profiling panel, cell-based, calcein-AM fluorescence, 48 h, PK04 Diversity Set (AID 1166); settings: RPMI8226 myeloma viability, higher = more signal;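 note: cells grown under basal conditions without added stimulus; test concentration not given here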
[16] = basal HepG2 mitochondrial membrane potential changes, profiling panel, cell-based, JC-1 fluorescence, 24 h, 100 nL compound (AID 1167); settings: higher = more signal; note: test concentration not given here
[17] = basal 3T3-L1 adipocyte mitochondrial potential changes, profiling panel, cell-based, JC-1 fluorescence, 3T3-L1 adipocytes, 24 h, 100 nL compound (AID 1168); settings: JC-1 mitochondrial fluorescence, higher = more signal, called active from +8 up or from −8 down; note: test concentration not given here
[18] = basal RPMI8226 mitochondrial membrane potential changes, profiling panel, cell-based, JC-1 fluorescence, 24 h, 100 nL compound (AID 1169); settings: RPMI8226 myeloma, JC-1 mitochondrial potential fluorescence, higher = more signal; note: test concentration not given here
[19] = basal MM1S mitochondrial membrane potential changes, profiling panel, cell-based, JC-1 fluorescence, 24 h, 100 nL compound (AID 1170); settings: higher = more signal; note: test concentration not given here
[20] = A549 lung cancer cell viability effects, profiling panel, resazurin fluorescence, 24 h, PK04 Diversity Set (AID 1171); settings: higher = more signal, called active from +8 up or from −8 down; note: test concentration not given here

Row | SMILES | z-score [1] | composite z-score [2] | z-score [3] | z-score [4] | z-score [5] | z-score [6] | z-score [7] | z-score [8] | z-score [9] | z-score [10] | z-score [11] | z-score [12] | z-score [13] | z-score [14] | z-score [15] | z-score [16] | z-score [17] | z-score [18] | z-score [19] | z-score [20]
1 | CCOC(=O)C[C@H]1[C@H](OC(=O)c2ccc(C(=O)c3ccccc3)cc2)[C@@H](NC(=O)c2ccc(-c3ccccc3)cc2)c2cc(OCCCO)ccc2N1C(=O)c1ccccc1 | -0.948 (inactive) | -0.199 | 0.358 (inactive) | 0.135 (inactive) | -0.559 (inactive) | -0.16 (inactive) | 0.0156 | 0.788 (inactive) | 0.379 (inactive) | 0.551 | -0.56 | 0.734 | 0.2 | -0.821 | 0.134 | 1 | -0.136 (inactive) | 0.884 | -0.117 | -0.31 (inactive)
2 | COCCOC(=O)N1C(=O)[C@@]2(c3ccccc31)[C@H](c1ccccc1OCCO)N1[C@H](c3ccccc3)[C@H](c3ccccc3)OC(=O)[C@H]1[C@@H]2C(=O)Nc1nc2ccccc2s1 | 1.57 (inactive) | 0.523 | 3.27 (inactive) | 2.77 (inactive) | 1.37 (inactive) | 1.84 (inactive) | 0.59 | 1.39 (inactive) | 1.41 (inactive) | 0.676 | -0.331 | 0.0264 | -0.271 | -1.39 | -1.54 | -1.51 | 1.79 (inactive) | -1.01 | -1.33 | -1.02 (inactive)
3 | O=C(c1ccccc1)N1Cc2ccccc2[C@@H]2OC(c3ccc(OCCCO)cc3)=N[C@]2(Cc2ccccc2)C1=O | -0.672 (inactive) | 0.343 | 10.8 (active) | 1.35 (inactive) | 1.25 (inactive) | 1.23 (inactive) | -0.118 | -0.893 (inactive) | 0.418 (inactive) | -0.781 | -1.09 | 1.27 | -0.795 | -2.02 | -3.92 | -0.435 | 0.166 (inactive) | -1.11 | 0.106 | -1.57 (inactive)
4 | COc1cc2c(cc1O)C=[N+](Cc1cccc(OC(F)(F)F)c1)CC2 | 0.272 (inactive) | -0.464 | 3.05 (inactive) | -1.25 (inactive) | -0.747 (inactive) | -2.03 (inactive) | 0.818 | -4.18 (inactive) | -2.56 (inactive) | -3.06 | 1.45 | 0.0197 | 1.2 | 1.25 | 0.346 | 1.01 | 0.0547 (inactive) | 0.145 | -0.471 | -1.68 (inactive)
5 | C=C(CCCC)C(=O)CC[C@H](OC(=O)c1cccnc1)c1ccccc1OCCO | 0.853 (inactive) | -0.012 | 16 (active) | 1.6 (inactive) | 0.232 (inactive) | -0.674 (inactive) | 1.28 | -1.2 (inactive) | -0.324 (inactive) | -2.33 | 0.414 | 1.54 | -0.664 | -3.22 | -1.65 | 0.663 | -0.916 (inactive) | -0.587 | -0.491 | 1.1 (inactive)
6 | CCOC(=O)[C@H]1C/C=C/C[C@H](C(=O)OCC)C(=O)O[C@H]2[C@@H](OC)O[C@H](CO)[C@@H](OC(=O)Nc3cccc(F)c3)[C@@H]2OC1=O | 0.0021 (inactive) | 1.53 | 4.53 (inactive) | 1.81 (inactive) | -2.04 (inactive) | 1.61 (inactive) | -0.0707 | -2.12 (inactive) | -0.389 (inactive) | -1.22 | -3.9 | -0.502 | -5.19 | -3.3 | -4.16 | -3.56 | 1.84 (inactive) | -0.959 | -1.99 | -5.95 (inactive)
7 | [N-]=[N+]=NCc1ccccc1C[C@]1(C(=O)NCC(O)CO)N=C(c2ccc(OCCCO)cc2)O[C@H]1c1ccccc1 (stereo not given in full) | 0.243 (inactive) | 0.33 | 13.1 (active) | 0.998 (inactive) | -0.593 (inactive) | 0.865 (inactive) | -0.0127 | 2.49 (inactive) | 0.717 (inactive) | -0.632 | -0.691 | 0.0311 | -1.25 | -2.42 | -1.81 | -1.31 | -0.142 (inactive) | -0.547 | -0.727 | -0.246 (inactive)
8 | [N-]=[N+]=NCc1ccccc1[C@H]1OC(c2ccc(OCCCO)cc2)=N[C@@]1(Cc1ccccc1)C(=O)NCc1ccccc1 | 0.336 (inactive) | 0.22 | 27.6 (active) | 23.5 (active) | 1.96 (inactive) | 1.77 (inactive) | -0.669 | 1.08 (inactive) | 0.113 (inactive) | -0.549 | -0.649 | 0.399 | 0.71 | -2.04 | -3.49 | 0.343 | 0.544 (inactive) | -1.35 | -0.765 | 0.789 (inactive)
9 | [N-]=[N+]=NCc1ccccc1[C@@H]1OC(c2ccc(OCCCO)cc2)=N[C@]1(CCS(=O)(=O)c1ccccc1)C(=O)NCCN1CCOCC1 | 0.36 (inactive) | 0.461 | 24 (active) | 6.42 (inactive) | 0.854 (inactive) | 0.763 (inactive) | -0.291 | 0.961 (inactive) | 1.92 (inactive) | 2.34 | 1.68 | -0.0282 | 1.61 | 0.377 | 0.501 | 0.374 | 0.995 (inactive) | 0.127 | -0.806 | -0.597 (inactive)

— PubChem BioAssay
